# Screens from PubChem.
# In the library only some 7.3% were active in any assay of this set; here they are far more common.
# HCMV antiviral – human cytomegalovirus inhibition. HFF cells, HCMV-luciferase reporter, 72 h; hits give low values. activity change, negative = inhibition, % at 57.5 µM. hit rate 4.5% among 410,000. AID 1259415; in the data active = activity change below about -60%; inconclusive = no clear call, values can overlap the other calls; inactive = above about -39%
#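 After 16 h attachment at 37C, HFF cells received test compound and HCMV-luciferase (1 PFU/cell); reporter luminescence read 72 h later, data normalized against buffer-only and known inhibitor Salinomycin.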
# AmpC inh no detg – blocks E. coli AmpC beta-lactamase in detergent-free assay | AmpC nitrocefin hydrolysis, absorbance 480 nm, 0.0001% Triton | P00811 | hit rate 0.52% among 330,000 | Potency, µM (series often up to 57.1 µM), without a hit: at the highest dose activity change, negative = inhibition, usual class: inhibitors;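 note: potency is the fitted concentration of half-maximal effect; plate controls were no compound for no effect and no enzyme for full effect; nearly all actives have a fitted effect of over 20% in size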
# Target sequence (P00811 whole entry, looked up): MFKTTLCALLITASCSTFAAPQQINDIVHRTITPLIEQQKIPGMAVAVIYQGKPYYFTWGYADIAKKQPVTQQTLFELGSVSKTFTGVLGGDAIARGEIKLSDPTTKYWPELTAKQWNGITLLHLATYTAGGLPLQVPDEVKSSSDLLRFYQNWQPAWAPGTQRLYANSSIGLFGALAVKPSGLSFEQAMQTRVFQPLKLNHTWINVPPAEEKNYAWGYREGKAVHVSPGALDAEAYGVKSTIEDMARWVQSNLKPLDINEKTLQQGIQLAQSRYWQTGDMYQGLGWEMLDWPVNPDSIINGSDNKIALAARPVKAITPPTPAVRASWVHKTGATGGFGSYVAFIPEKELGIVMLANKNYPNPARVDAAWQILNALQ
#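 20 mM phosphate pH 7.0 + 0.01% (detergent screen) or 0.0001% Triton X-100; 5.3 nM AmpC reagent; cpd preinc 15 min RT; nitrocefin (800 uM stock) to start; A480 q20 s × 4 min; Activity was normalised to no-enzyme and no-compound control wells.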
# HCV inhibitor – inhibitors of hepatitis C virus infection; AID 651820; hit rate 3.4% among 340,000; Huh7.5.1 HCVcc-Cre infection, luciferase reporter, 44 h; Potency, µM (titrated, usually from 41.8 µM), inactives show at the top dose activity change, negative = inhibition, actives largely listed as inhibitors; note: potency is the fitted concentration of half-maximal effect
#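 Seed cells (1,000/well) for 4 h; treat with compound and infect with HCVcc-Cre, moi about 0.5. Incubate 44 h, then detect luciferase activity.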
# AmpC inh detg – blocks E. coli AmpC beta-lactamase in detergent assay; hit rate 0.041% among 370,000; Potency, µM (doses to about 114 µM), for inactives: top-dose activity change, negative = inhibition, actives largely listed as inhibitors; AmpC hydrolysis of nitrocefin, absorbance 480 nm, 0.01% Triton;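 note: potency is the fitted concentration of half-maximal effect; 0% = no-compound wells and -100% = no-enzyme wells; nearly all actives have a fitted effect of over 25% in size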
#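 AmpC (5.3 nM in the dispensed reagent) in 20 mM phosphate pH 7.0 with 0.01% (detergent screen) or 0.0001% Triton X-100 was preincubated with compounds for 15 min at room temperature. Nitrocefin was then added from an 800 uM solution, and hydrolysis was followed at 480 nm.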
# FMDV inh – antivirals against foot and mouth disease virus; FMDV antiviral cell-based qHTS; Potency, µM (top dose mostly 57.9 µM), for the others: at the highest dose activity change, negative = inhibition, most hits filed as inhibitors; hit rate 1.2% among 410,000; AID 1159524; calls by dose curve; tested in HEK293T cells; note: read-out not given here; potency is the fitted concentration of half-maximal effect; nearly all actives have a fitted effect of over 45% in size
# * hit, by the source's call; ? = inconclusive; nt = no result shown; [ ] = dose if it differs, or a comment. Unless noted, calls come from the whole dose curve; as a rule, active = well fitted curve in the direction sought with a large enough effect; inconclusive = small, poorly fitted or top-dose-only effect, or another doubt; inactive = no such curve, though single readings can be large; an effect the other way counts as inactive or inconclusive. Unless noted, % is set by controls: 0 for no effect and ±100 for the full control effect.
SMILES,HCMV antiviral,AmpC inh no detg,HCV inhibitor,AmpC inh detg,FMDV inh
COc1ccc(-c2cnnn2-c2ccc(NC(=O)c3ccccc3OC)cc2)cc1,-5.8,nt,nt,2.0%,-18.7%
CC(=O)NCCNc1ncnc2ccc(-c3ccccc3C(F)(F)F)cc12,nt,nt,nt,nt,-17.0%
Cc1cccc(OCC(=O)Nc2ccc(N3CCN(C(=O)c4ccco4)CC3)cc2)c1,-68.3*,28.3%,?,-4.8%,15.8µM*
CCCCCCCCCCCCC(C(=O)O)C(C)C(=O)O (centres undefined),nt,nt,nt,nt,9.6%
COc1ccc(-c2noc(N3CCC(C(=O)Nc4ccccc4OC)CC3)n2)cc1,?,9.3%,?,-16.5%,0.0%
COc1ccc(CCNC(=O)C(=O)NCCC2CCCCN2S(=O)(=O)c2cccs2)cc1 (centres undefined),-29.6,-24.3%,?,-3.7%,31.6µM*
Cc1ccsc1C1Cc2c(C(=O)NCc3cccnc3)c(=O)cc(C)n2-c2ccccc2S1 (centres undefined),nt,nt,nt,nt,-8.3%
CN(C)C=Nc1c(C(=O)c2ccccc2)sc2nccc(N(C)C)c12,-74.8*,-6.6%,?,?,-9.1%
CCOC(=O)c1c(C)[nH]c(C(=O)OCC(=O)NC2(C#N)CCCCC2)c1C,?,-19.6%,?,0.0%,-29.1%
CCCN1C(=O)CC(=O)N=C1SCC(=O)Nc1ccccc1F,-30.0,-30.8%,5.3%,nt,-2.9%
CC(C)[C@H](NC(=O)[C@@H]1CSC2c3ccccc3C(=O)N21)C(=O)NC1CCCCC1 (some centres undefined),9.1,8.4%,3.2%,1.7%,-22.1%
COC(=O)C1=C(C)NC(C)=C(C(=O)OCC2CCCO2)C1c1ccc(Cl)c([N+](=O)[O-])c1 (centres undefined),10.7,71.6%,nt,13.3%,nt
CCOc1ccc(-c2nc(CSCC(=O)NC3CCN(Cc4ccccc4)CC3)c(C)o2)cc1,-94.2*,nt,nt,nt,?
CC(=O)Nc1ccc(C(=O)Nc2ccc(S(=O)(=O)N3CCCCC3)cc2)cc1,-20.6,-18.5%,?,3.4%,-9.2%
Cc1cc2nc(-c3ccc(SCC(=O)Nc4nccs4)nc3)[nH]c2cc1C,?,-17.0%,6.8%,-2.0%,-6.7%
CCOC(=O)N1CCN(C(=O)c2ccc(OC)cc2)CC1,-31.1,-14.8%,16.1%,1.4%,-16.5%
CCCCCn1c(=N)n(CC(O)COc2cccc(C)c2)c2ccccc21 (centres undefined),-105.5*,nt,nt,15.3%,?
Cn1c(SCC2CCCO2)nnc1C1CCN(Cc2ccco2)CC1 (centres undefined),nt,nt,nt,nt,-1.7%
Cc1cc(N/N=C/c2cccc(Cl)c2)nc(-n2nc(C)cc2C)n1,-86.8*,104.1%,17.8µM*,-3.4%,-8.6%
CN1CCN(S(=O)(=O)c2ccc(NC(=O)c3ccc([N+](=O)[O-])cc3)cc2)CC1,-61.8*,nt,6.7%,nt,13.6%
Cn1nc(C(=O)NCc2ccccc2Cl)c2c1-c1ccccc1S(=O)(=O)C2,-21.5,-8.9%,-21.4%,-0.4%,4.7%
CC(=O)c1cc(C(=O)N2CCCC(CCC(=O)N(C)CCc3ccccn3)C2)cs1 (centres undefined),-66.5*,-0.6%,6.2%,6.0%,-24.2%
O=C1OC2(c3ccccc31)c1cc(I)c(O)c(I)c1Oc1c2cc(I)c(O)c1I,nt,25.1µM*,9.4%,50.1µM*,nt
CC1CN=C(c2cc(Cl)c(N)c(Cl)c2)c2c3ccccc3[n+]([O-])n21 (centres undefined),54.5,nt,nt,nt,nt
CCOC(=O)c1ccc(N2C(=O)c3n[nH]c(-c4ccco4)c3C2c2cccc(O)c2)cc1 (centres undefined),14.1,nt,nt,-0.8%,25.1µM*
SMILES,HCMV antiviral,AmpC inh no detg,HCV inhibitor,AmpC inh detg,FMDV inh
Oc1ccc(COc2cccc3ccccc23)c2cccnc12,nt,-55.5%,nt,-14.6%,nt
Cc1ccc(N(CC(=O)N2CCc3ccccc32)C2=NC(=O)CS2)cc1,8.4,28.6%,6.31µM*,-15.0%,?
COc1ccccc1NS(=O)(=O)c1ccc(C(=O)Nc2ncccc2O)cc1,nt,-17.7%,5.4%,5.8%,-15.7%
CC(=O)CSc1ccc(-c2nc3cc(C)c(C)cc3[nH]2)cn1,-99.6*,-0.4%,?,1.1%,8.91µM*
COc1cccc(CN2CCC(C(=O)Nc3ccc(-c4cccc(C)c4)cc3)CC2)c1O,-13.4,-4.2%,10µM*,-13.9%,?
Nc1nonc1-n1nnc(C(=O)N/N=C/c2cccc(Cl)c2Cl)c1CN1CCCC1,-61.3*,-25.6%,?,3.1%,-1.6%
Cc1nc2ccccc2c(=O)n1N(c1ccccc1)c1ccccc1,-68.0*,4.2%,?,?,-17.7%
O=C1c2ccccc2C(=O)N1CCCCN(C(=O)c1ccc(Cl)s1)c1ccc(Cl)cc1,-24.1,-19.7%,?,-0.1%,?
CCOc1ccccc1NC(=O)C(=O)N/N=C/c1cc(Br)ccc1O,-100.9*,-14.7%,6.31µM*,-2.6%,-21.3%
C[C@@H](C(=O)NC1CCCCC1)N1C(=O)N2CCc3c([nH]c4ccccc34)[C@@]2(C)C1=O,9.9,171.6%,0.562µM*,-7.3%,?
Cc1cc(C)n(-c2nc3ccccc3c(=O)n2OCc2ccc(F)cc2)n1,38.4,45.3%,-10.2%,31.6µM*,-25.5%
O=C(CCNS(=O)(=O)c1ccc2c(c1)CCN2C(=O)C1CC1)N1CCN(c2cccc(C(F)(F)F)c2)CC1,-60.0*,nt,nt,5.3%,?
c1ccc(Cn2ncc3c(N4CCN(c5ccccc5)CC4)ncnc32)cc1,?,nt,nt,nt,22.4µM*
CCCCc1ccc(NC(=O)C(=O)NCCN2CCN(Cc3ccc([N+](=O)[O-])cc3)CC2)cc1,-60.2*,-15.3%,?,2.3%,?
CCCCNC(=O)CSc1nc2ccccc2c(=O)n1Cc1ccc2c(c1)OCO2,-11.3,-1.9%,?,-15.9%,9.5%
Cc1cccc(C)c1NC(=O)C(Nc1ccccc1)c1ccccc1F (centres undefined),8.0,nt,nt,nt,nt
CCCCn1c(N)c(N(CCOC)C(=O)c2cc(-c3ccc(F)cc3)nc3ccccc23)c(=O)[nH]c1=O,-18.5,180.4%,4.3%,?,-3.7%
CC1(C)Cc2c(sc(NC(=O)C(=O)NCCCN3CCOCC3)c2C#N)CO1,-25.7,-28.8%,7.3%,-3.8%,-3.8%
Cc1nn(C(=O)c2ccccc2)c(C)c1S(=O)(=O)N1CCCCCC1,12.0,nt,nt,1.9%,21.6%
Cc1ccc(C)c(N2CCN(CCCNC(=O)Cn3ncc4c5ccccc5n(C)c4c3=O)CC2)c1,-60.3*,nt,nt,16.8%,-12.5%
CCOCCOC(=O)c1ccc(NC(=O)/C=C/c2ccc(OC)c(OC)c2)cc1,-2.3,nt,nt,-12.1%,20µM*
O=C(/C=C/NCc1cccnc1)c1ccc(Br)cc1,-7.1,nt,13.0%,nt,0.0%
